In all, about 350,000 compounds went through this assay and about 7,000 (2%) were called active. Rule as the data show it: active = activation above about 40%; inconclusive = no clear call, values can overlap the other calls; inactive = below that. Shown is part of a subset that was picked to be rich in actives.
Assay: Bmi1 luciferase reporter increase in mESCs, primary screen, esBAF inhibitor project, mouse ES cells, Bmi1 luciferase knock-in, single point (AID 602393);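 also: 0% = median of the plate's neutral control wells and 100% = double that signal; a rise in the Bmi1 reporter signal indicates esBAF inhibition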
Details: 24 h, at 12.5 µM, stronger effect = higher value, 100% = twice the neutral-well signal

Reporter increase, active:
O=C(Nc1cc(F)ccc1F)c1ccc2c(=O)n3c(nc2c1)CCC3 54.2%, COc1cccc(C(=O)Nc2nc3ccc(S(C)(=O)=O)cc3s2)c1 50.7%, CCOC(=O)c1[nH]c2c(c1C)C(=O)CC(c1ccc(N(C)C)cc1)C2 (stereo not given) 51.2%, CCc1ccccc1NC(=O)c1cc(-c2ccc3c(c2)OCO3)on1 43.8%, O=C(Nc1ccc(F)cc1)C(=O)c1cn(CC(=O)N2CCOCC2)c2ccccc12 41%, Cc1c(C(=O)N2CCCc3ccccc32)sc2nc(-c3ccccc3)cn12 69.3%, Cn1c(SCc2c(F)cccc2Cl)nnc1-c1cnccn1 59%, CC(C)(C)NC(=O)Cn1nnc(-c2ccccc2Cl)n1 56.6%, COc1cc(Cl)ccc1OCc1cc(C(=O)N2CC[C@@H]3CCCC[C@H]3C2)no1 52.6%

Reporter increase, inactive:
CC1CCN(Cc2nc3c(c(=O)n(C)c(=O)n3C)n2CCc2ccccc2)CC1 -5.75%, O=C(C[C@H]1CC[C@H]2[C@@H](COC[C@@H](O)CN2S(=O)(=O)c2cccc(Cl)c2)O1)NC1CCCC1 0.9%, COCC(=O)N(C)C[C@H]1Oc2ncc(-c3cccc(OC)c3)cc2C(=O)N([C@H](C)CO)C[C@H]1C -0.645%, Cc1ccc(S(=O)(=O)Nc2cccc3c2O[C@@H](CN(C)C(=O)Nc2ccccc2)[C@H](C)CN([C@@H](C)CO)C3=O)cc1 -4.19%, COc1ccc(/C=C/C(=O)c2cc(Br)ccc(=O)c2O)cc1 -9.92%, C[C@H](CO)N1C[C@H](C)[C@@H](CN(C)Cc2ccncc2)OCCCC[C@H](C)Oc2ccc(NS(=O)(=O)c3ccc(Cl)cc3)cc2C1=O 0.433%, C[C@H](CO)N1C[C@H](C)[C@@H](CN(C)C(=O)Nc2ccccc2)Oc2ncc(C3=CCCC3)cc2C1=O 1.19%, CO[C@H]1CN(C)C(=O)c2cc(NC(=O)C3CC3)ccc2OC[C@H](C)N(CC2CCCC2)C[C@@H]1C -2.34%, COc1ccc(CCNC(=O)c2cc(-c3ccc4c(c3)OCO4)on2)cc1OC 0.657%, O=C(C[C@H]1C[C@@H]2c3cc(NC(=O)C4CCC4)ccc3O[C@@H]2[C@@H](CO)O1)NCCN1CCCCC1 -1.5%, CO[C@H]1CN(C)C(=O)c2ccc(NC(=O)C3CCCC3)cc2OC[C@@H](C)NC[C@@H]1C 0.309%, C[C@H](CO)N1C[C@H](C)[C@@H](CN(C)Cc2ccccn2)Oc2ncc(-c3cccc(F)c3)cc2C1=O 0.648%, CO[C@@H](CN(C)C(=O)c1cnccn1)[C@@H](C)CN([C@@H](C)CO)S(=O)(=O)c1ccc(Cl)cc1 0.654%, COc1ccc(C(O)c2nc(-c3ccc4c(c3)OCO4)cs2)cc1 (stereo not given) 11.6%, CNC[C@H]1OCCCC[C@@H](C)Oc2ccc(NC(=O)Cc3ccccc3)cc2C(=O)N([C@H](C)CO)C[C@@H]1C -1.06%, COc1ccccc1S(=O)(=O)N1CC[C@H]2[C@@H](CO)N(C)c3ccc(C#Cc4ccccc4)cc3[C@H]21 -3.04%, CO[C@@H]1CN(C)C(=O)c2cc(NS(=O)(=O)c3cccc(Cl)c3)ccc2OC[C@@H](C)NC[C@@H]1C 3.71%, COc1ccc(S(=O)(=O)Nc2cccc3c2O[C@@H](CN(C)S(=O)(=O)c2ccccc2)[C@@H](C)CN([C@@H](C)CO)C3=O)cc1 1.5%, C[C@@H]1CN([C@H](C)CO)C(=O)c2cc(NC(=O)CCCN(C)C)ccc2O[C@@H](C)CCCCO[C@@H]1CN(C)Cc1ccncc1 1.15%, COc1ccc2cc(C(=O)O)n(CC(=O)c3ccccc3)c2c1 -1.55%, Cc1ccc(NC(=O)COc2ccc(/C=N\NC(=O)c3cccnc3)cc2)cc1C 1.32%, Cc1ccc(N2C(=O)SC(N(CC(=O)O)c3ccc(C)cc3)C2=O)cc1 (stereo not given) -3.76%, COc1cccc(C#Cc2cnc3c(c2)C(=O)N([C@@H](C)CO)C[C@H](C)[C@H](CN(C)CC2CC2)O3)c1 -5.64%, C[C@@H]1CN([C@@H](C)CO)C(=O)Cc2cc(NS(=O)(=O)c3cccs3)ccc2O[C@H]1CN(C)S(=O)(=O)c1ccc(F)cc1 -3.47%, COc1ccc(-c2cn3ccc(C)cc3n2)cc1 -61.7%, COCC(=O)N1C[C@@H](C)[C@H](OC)CN(C)C(=O)c2ccc(NC(=O)c3ccc(F)cc3)cc2OC[C@H]1C -1.39%, C[C@@H]1CN([C@@H](C)CO)C(=O)c2cc(NS(=O)(=O)c3ccccc3)ccc2O[C@@H](C)CCCCO[C@H]1CN(C)S(=O)(=O)c1cccs1 -5.79%, Cc1ccnc(NC(=O)c2ccc(Cl)c([N+](=O)[O-])c2)c1 30.4%, CN1c2ccc(C#Cc3cccnc3)cc2[C@@H]2[C@@H](CCN2S(=O)(=O)c2ccccc2)[C@H]1CO 11.3%, Cc1cccc(C)c1NC(=O)COC(=O)c1c(C)nn(-c2ccccc2)c1C -0.0425%, CCCc1cc(C(=O)N2CCCC(CO)(CCCc3ccccc3)C2)n(C)n1 (stereo not given) 9.89%, CCOC(=O)C1CCCN(C(=O)c2cncc(Br)c2)C1 (stereo not given) -6.09%, C[C@H](CO)N1C[C@H](C)[C@@H](CN(C)C(=O)Nc2ccc3c(c2)OCO3)OCCCC[C@H](C)Oc2ccc(NS(=O)(=O)c3cn(C)cn3)cc2C1=O -2.06%, NNC(=O)C1CCCn2c1nc1sc3c(c1c2=O)CCCC3 (stereo not given) 2.26%, Cc1c(NC(=O)c2c([N+](=O)[O-])cnn2C)c(=O)n(-c2ccccc2)n1C -3.74%, O=C(COC(=O)c1ccc(F)cc1)Nc1ccc2c(c1)OCO2 1.17%, CO[C@H]1CN(C)C(=O)c2ccc(NC(=O)c3cccc(Oc4ccccc4)c3)cc2OC[C@@H](C)NC[C@H]1C -1.39%

Reference: PubChem BioAssay AID602393 (Broad Institute, 2012)
